An excerpt weighted towards active compounds, which were near 19% of everything screened.
DT40 TDP1 CPT = growth inhibition of DT40 Tdp1-/-;hTDP1 cells with camptothecin (screen for TDP1 inhibitors) | chicken DT40 Tdp1-/-;hTDP1 cells + 20 nM CPT, ATP luminescence, 48 h | Potency, µM (series often up to 46.2 µM), for the others: at the top dose activity change, negative = growth inhibition, most hits filed as inhibitors | 12% of 420,000 active | AID 686979; note: nearly all actives have a fitted effect of over 55% in size
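Cell growth measured by CellTiter-Glo luminescence after a minimum 48 h, 37 C compound exposure with 20 nM CPT in Tdp1-knockout DT40 cells stably expressing hTDP1, seeded 400/well; qHTS titration format.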
RORgamma inh = blocks mouse ROR gamma transcriptional activity | 5.4% of 310,000 active | AID 2551 | Drosophila S2 Gal4-RORgamma UAS-luciferase reporter, 20 h | P51450 | Potency, µM (top dose mostly 53.6 µM), for the others: top-dose activity change, negative = inhibition, most hits filed as inhibitors; note: nearly all actives have a fitted effect of over 60% in size
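Read-out: Photinus luciferase luminescence; inhibitors lower reporter signal. Insect Schneider cells with Gal4-ROR gamma fusion under metallothionein promoter, UAS reporter; 700 uM final copper sulfate induction, 20 hr, ambient temperature.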
TDP1 block = inhibitors of human tyrosyl-DNA phosphodiesterase TDP1; Q9NUW8; recombinant TDP1, AlphaScreen DNA substrate cleavage; Potency, µM (titrated, usually from 130 µM), without a hit: at the top dose activity change, negative = inhibition, most hits filed as inhibitors; 0.28% of 350,000 active; AID 485290; note: nearly all actives have a fitted effect of over 40% in size
Target sequence (Q9NUW8 whole entry, looked up): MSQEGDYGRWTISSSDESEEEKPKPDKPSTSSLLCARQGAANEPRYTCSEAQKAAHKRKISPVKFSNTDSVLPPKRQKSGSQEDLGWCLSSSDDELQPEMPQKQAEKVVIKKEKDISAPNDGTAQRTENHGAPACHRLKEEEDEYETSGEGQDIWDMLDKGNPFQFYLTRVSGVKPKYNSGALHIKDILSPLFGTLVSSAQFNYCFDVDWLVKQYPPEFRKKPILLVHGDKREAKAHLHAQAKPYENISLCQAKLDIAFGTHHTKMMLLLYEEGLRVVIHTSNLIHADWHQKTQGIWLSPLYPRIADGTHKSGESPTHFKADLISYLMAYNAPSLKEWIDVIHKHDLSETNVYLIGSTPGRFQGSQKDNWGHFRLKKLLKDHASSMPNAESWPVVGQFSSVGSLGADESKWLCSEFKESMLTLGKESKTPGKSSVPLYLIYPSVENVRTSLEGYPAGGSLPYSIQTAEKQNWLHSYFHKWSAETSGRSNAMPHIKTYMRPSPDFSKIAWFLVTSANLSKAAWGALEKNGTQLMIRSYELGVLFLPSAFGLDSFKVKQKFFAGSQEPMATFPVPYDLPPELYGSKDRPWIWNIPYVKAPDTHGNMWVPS
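Recombinant E. coli-expressed Tdp1 (1 nM) preincubated with compound 15 min at RT, then 5'-biotin/3'-phosphotyrosine-FITC DNA substrate (15 nM) added for 5 min. AlphaScreen beads (10 ug/ml) added, 10 min RT; tyrosine-FITC cleavage read as signal loss.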
TDP1 cell noCPT = qHTS for Inhibitors of human tyrosyl-DNA phosphodiesterase 1 (TDP1): qHTS in cells in absence of CPT; DT40 Tdp1-/- hTDP1 cells, no CPT, ATP luminescence, 48 h; Potency, µM (top dose mostly 46.2 µM), for the others: at the top dose activity change, negative = growth inhibition, usual class: inhibitors; 15% of 420,000 active; AID 686978, 2013; note: nearly all actives have a fitted effect of over 55% in size
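Chicken DT40 Tdp1-/- cells complemented with human TDP1, screened without camptothecin (DMSO vehicle only), 400 cells/well. Compounds pin-transferred, cells incubated at 37 °C for at least 48 hr. Growth read as ATP-dependent luminescence (CellTiter-Glo, 30 min at RT).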
VP16 counter = Gal4-VP16 reporter inhibition counter-screen; Drosophila S2 Gal4-VP16 UAS-luciferase, luminescence, 20 h; Potency, µM (top dose mostly 53.6 µM), without a hit: top-dose activity, negative = inhibition, hits mostly inhibitors; 3.5% of 310,000 active; AID 2546;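 note: Gal4-VP16 expression switched on by copper sulfate through the metallothionein promoter; nearly all actives have a fitted effect of over 50% in size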
Numbers without * were called inactive; ? = inconclusive; nt = no result shown; [ ] = another dose, or the depositor's remark. Calls come from the whole dose curve; as a rule, active = well fitted curve in the direction sought with a large enough effect; inconclusive = small, poorly fitted or top-dose-only effect, or another doubt; inactive = no such curve, though single readings can be large; an effect the other way counts as inactive or inconclusive. % is set by controls: 0 for no effect and ±100 for the full control effect; potency is the fitted concentration of half-maximal effect.

SMILES | DT40 TDP1 CPT | RORgamma inh | TDP1 block | TDP1 cell noCPT | VP16 counter
O=C(NCc1ccc2c(c1)OCO2)c1ccc2c(c1)N(Cc1ccccc1F)C(=O)c1ccccc1S2 | -15% | nt | -4% | -9% | nt
Cc1cccc(C(=O)NC2CC3CCCC(C2)N3S(=O)(=O)c2ccccc2)c1 (configuration not stated) | 13µM* | -1% | 5% | 18µM* | 2%
COc1ccc(OC)c(S(=O)(=O)NCCc2sc(-c3ccc(C)cc3)nc2C)c1 | nt | nt | 9% | nt | nt
COc1ccccc1NC(=O)CCN1C(=O)/C(=C/c2cc(OC)c(OC)c(OC)c2)SC1=S | ? | 8% | nt | 15µM* | -9%
Cc1cccc(/C=C/c2nc3ccccc3c(=O)[nH]2)c1 | 21µM* | 2% | -2% | 15µM* | -12%
Fc1cc(F)c(F)c(SCn2cc(Br)cn2)c1F | -12% | nt | -6% | -10% | nt
Cc1ccc(/C=N/Nc2nc3ccccc3s2)o1 | ? | 8.9µM* | 11% | ? | 10µM*
COc1ccc(C(=O)N2CCN(S(=O)(=O)c3ccc(Cl)cc3)CC2)cc1S(=O)(=O)N1CCOCC1 | 3% | nt | nt | ? | nt
CCCC(C)NC(=O)CSc1nnc(-c2c[nH]c3ccccc23)o1 (configuration not stated) | -1% | -6% | 4% | -20% | 0%
Cc1ccc(-c2[nH]ncc2CNCc2ccccc2)cc1 | 11µM* | nt | 1% | 18µM* | nt
O=C(Nc1nc(-c2ccc(Cl)cc2)cs1)C1=COCCO1 | 23µM* | nt | 4% | 23µM* | nt
COc1ccc(OCc2ccc(C(=O)N3CCOCC3)cc2)cc1 | -24% | -29% | 0% | -16% | -4%
O=C(CN1CCOCC1)Nc1nc(-c2ccccc2)cs1 | -11% | 8% | nt | ? | 20%
CCN1C(=O)c2ccccc2S(=O)c2ccc(C(=O)N3CCN(c4cccc(C)c4)C(C)C3)cc21 (configuration not stated) | ? | nt | 8% | 16µM* | nt
N#Cc1cccc(S(=O)(=O)NNC(=O)C23CC4CC(CC(C4)C2)C3)c1 | -15% | nt | 0% | -27% | nt
O=C(NC(=S)Nc1ccccc1)c1csnn1 | 0% | 5.6µM* | 5% | 9% | ?
Cc1nc(C)c(Cc2ccccc2Cl)c(=O)[nH]1 | -6% | 9% | -3% | -7% | -13%
CCN(CC)S(=O)(=O)c1cccc(NC(=O)c2cncc(Br)c2)c1 | ? | 43% | -2% | ? | 4%
Cc1cccc(C)c1NC(=O)CN1CCN(C(=O)CNC(=O)c2ccc(-c3ccccc3)cc2)CC1 | ? | nt | nt | 16µM* | nt
Cc1ccccc1CNC(=O)Cn1cc2c(n1)-c1c(oc(C(=O)N3CCCC3)c1C)CC2 | ? | nt | 8% | ? | nt
O=C(C1=C(O)C(=O)N(CCN2CCOCC2)C1c1ccc([N+](=O)[O-])cc1)c1cc2ccccc2o1 (configuration not stated) | 5% | -9% | 7% | 9% | -9%
COc1ccc2c(Cl)c(C(=O)N/N=C/c3c(C)[nH]c4ccccc34)sc2c1 | ? | -23% | 5% | ? | -27%
COCCNC(=O)C1(C)CCCN(C(=O)c2ccc3ccccc3c2)C1 (configuration not stated) | -27% | nt | nt | -24% | nt
CCC(=O)N1CCCC1(C)C(=O)Nc1ccc2scnc2c1 (configuration not stated) | -12% | nt | nt | -2% | nt
COc1cc(-c2nc3ccccc3nc2-c2ccc(O)c(OC)c2)ccc1O | ? | 30% | nt | ? | -2%
Cc1cccc(NC(=O)c2cn(-c3ccccc3)nc2-c2ccccc2)c1C | ? | nt | 6% | 21µM* | nt
CC(C)(C)c1ccc(C(=O)C=[N+]=[N-])cc1 | 26µM* | -1% | 7% | 15µM* | 2%
O=C(c1ccc2nc(N3CCOCC3)sc2c1)N1CCC(Cc2ccccc2)CC1 | ? | ? | 5% | 23µM* | 0.22µM*
CCOC(=O)c1cnc2ccc(Cl)cc2c1N1CCN(C)CC1 | ? | -19% | 5% | -29% | 12%
